Bioassay records (PubChem BioAssay)
VACV mCherry inh – inhibitors of vaccinia virus infection (mCherry reporter signal) | Vaccinia virus mCherry reporter infection, fluorescence | Potency, µM (titrated, usually from 36.5 µM), for inactives: at the highest dose activity change, negative = inhibition, usual class: inhibitors | 0.63% of 310,000 active | AID 720579; calls by dose curve; tested in A549 cells; also: potency is read from the fitted curve at half-maximal effect; % is scaled to controls: 0 for no effect and ±100 for the full control effect; nearly all actives have a fitted effect of over 35% in size
Shiga inhibitor – inhibitors of Shiga toxin in Vero cells; Vero cells, Shiga toxin protein synthesis inhibition reporter; inhibition, % at 38.7 µM; 9.2% of 290,000 active; AID 2315; in the data active = inhibition mostly above about 28%, no sharp cut-off; inactive = mostly below about 43%; also: 0% is about no effect
VACV Venus inh – vaccinia inhibition (Venus reporter) | Vaccinia virus Venus reporter expression, fluorescence | 0.46% of 330,000 active | AID 720580 | Potency, µM (titrated, usually from 36.5 µM), for the others: top-dose activity change, negative = inhibition, usual class: inhibitors; calls by dose curve; tested in A549 cells; also: potency is read from the fitted curve at half-maximal effect; % is scaled to controls: 0 for no effect and ±100 for the full control effect; nearly all actives have a fitted effect of over 30% in size
CHX counter – counter-screen hit for Shiga toxin inhibitors, cycloheximide; cell reporter, cycloheximide protein synthesis inhibition counterscreen; max response, %; 12% of 300,000 active; in the data active = max response mostly above about 13%, no sharp cut-off; inactive = mostly below about 14%; also: read at 38.3 µM for the half of the compounds with a filed dose; 0% is about no effect
Lassa entry inh – Lassa virus entry inhibition; Potency, µM (highest dose often 37.9 µM), inactives show top-dose activity change, negative = inhibition, usual class: inhibitors; Lassa virus pseudotype entry inhibition, cell reporter; 1.2% of 300,000 active; AID 540256; calls by dose curve; tested in HEK293 cells; also: potency is read from the fitted curve at half-maximal effect; % is scaled to controls: 0 for no effect and ±100 for the full control effect; nearly all actives have a fitted effect of over 50% in size
Marburg entry inh – inhibitors of Marburg virus binding or cell entry. Marburg virus pseudotyped entry inhibition, cell reporter. Potency, µM (top dose mostly 37.8 µM), without a hit: at the top dose activity change, negative = inhibition, actives largely listed as inhibitors. 1.8% of 300,000 active. AID 540276; calls by dose curve; tested in HEK293 cells; also: potency is read from the fitted curve at half-maximal effect; % is scaled to controls: 0 for no effect and ±100 for the full control effect
Active calls of the source: *; ! = not confirmed by another sample; [ ] = another dose, or the depositor's remark. Shown is part of a subset that was picked to be rich in hits.

Screening O=C(NNc1nc2ccccc2o1)c1ccccc1 returned VACV mCherry inh -4.3%, Shiga inhibitor 55.5*, VACV Venus inh -2.8%, CHX counter 29.8*, Lassa entry inh inconclusive and Marburg entry inh inconclusive.
`Cc1cc(NC(=O)c2ccccc2F)ncc1NC(=O)c1cccs1` gave Shiga inhibitor 54.2 and CHX counter 21.2*.
CCOC(=O)C1=NN(c2ccccc2)C(=O)/C1=C\c1ccc(N(C)C)cc1 was read as VACV mCherry inh -22.9%, Shiga inhibitor 10.4, VACV Venus inh inconclusive, CHX counter -2.1, Lassa entry inh -0.8% and Marburg entry inh -2.7%.
CCNC(=S)N/N=C/c1ccc(-c2ccccc2)o1 was read as VACV mCherry inh -24.3%, Shiga inhibitor 48.9*, VACV Venus inh -13.4%, CHX counter 23.5*, Lassa entry inh -9.8% and Marburg entry inh 4.2%.
N[C@@]1(C(=O)O)CO[C@H]2[C@H](C(=O)O)[C@H]21 was read as Shiga inhibitor 2.0 and CHX counter -4.8.
Screening COc1ccc(C)cc1Nc1n[n+](-c2ccccc2)c(-c2ccc(NC(C)=O)cc2)s1 returned VACV mCherry inh inactive, Shiga inhibitor 0.4, VACV Venus inh -19.9% and CHX counter 2.3.
`CC(=O)c1ccc(NC(=S)N2c3ccccc3CC2C)cc1` (configuration not stated) gave Shiga inhibitor 18.0, CHX counter 22.8*, Lassa entry inh -17.6% and Marburg entry inh 4.8%.
COc1cc(NC(=O)c2cc([N+](=O)[O-])ccc2NC(=O)CNCc2ccccn2)cc(OC)c1 was read as VACV mCherry inh -27.1%, Shiga inhibitor -7.2, VACV Venus inh -13.8%, CHX counter -6.9, Lassa entry inh 11.2µM* and Marburg entry inh -17.7%[46.1 µM].
For COc1ccc(/C=C/C(=O)c2ccc3c(c2)OCO3)c(OC)c1 the results were Shiga inhibitor 60.9*, CHX counter 58.9*, Lassa entry inh inconclusive and Marburg entry inh -33.7%.
Screening O=C(NCc1cn2ccccc2n1)c1ccco1 returned VACV mCherry inh -11.0%, Shiga inhibitor 36.6, VACV Venus inh 6.4% and CHX counter 24.7*.
Cc1cccc(NC(=O)C2CCCN(S(=O)(=O)c3ccc4[nH]c(=O)ccc4c3)C2)n1 (configuration not stated) was read as VACV mCherry inh -13.1%, Shiga inhibitor 17.0, VACV Venus inh -3.4%, CHX counter -2.4, Lassa entry inh inconclusive and Marburg entry inh -0.9%[46.1 µM].
`NC(=S)N/N=C/c1ccc(-c2ccccc2)o1` gave Shiga inhibitor 36.4* and CHX counter 24.3*.
For Cc1cc2ccccn2c1C(=O)Nc1cccc(Cl)c1 the results were VACV mCherry inh -3.6%, Shiga inhibitor 74.9*, VACV Venus inh -5.4%, CHX counter 53.4*, Lassa entry inh 6.3% and Marburg entry inh inconclusive.
`COc1cccc(C(=O)NC(=NCCc2c[nH]c3ccc(OC)cc23)Nc2nc(C)cc(C)n2)c1` gave VACV mCherry inh -29.2%, VACV Venus inh -16.7%, Lassa entry inh inconclusive and Marburg entry inh inconclusive.
Screening O=C(NC1CCCCC1NC(=O)c1cccs1)c1cccs1 (configuration not stated) returned VACV mCherry inh -4.6%, Shiga inhibitor -5.6, VACV Venus inh -2.1%, CHX counter 1.1, Lassa entry inh -11.0% and Marburg entry inh inconclusive.
CCn1ccc2c(OCC(=O)NCc3ccc(C)cc3)cccc2c1=O was read as VACV mCherry inh -11.5%, VACV Venus inh -10.7% and Lassa entry inh inconclusive.
For CCOC(=O)c1sc(=NC(=O)c2ccc(S(=O)(=O)N(C)c3ccccc3)cc2)n(C)c1C the results were VACV mCherry inh inactive, Shiga inhibitor -21.5, VACV Venus inh -5.1%, CHX counter 12.6, Lassa entry inh 22.7% and Marburg entry inh 9.8%.
CCC(CC)NC(=O)c1cccc(Br)c1 was read as VACV mCherry inh -0.3%, Shiga inhibitor 0.5, VACV Venus inh -7.3%, CHX counter -2.0, Lassa entry inh 3.0%[46.1 µM] and Marburg entry inh 7.0%[46.1 µM].
`c1ccc(CCNc2nc(-c3ccccn3)cs2)cc1` gave Shiga inhibitor 86.5*, CHX counter 40.4*, Lassa entry inh inconclusive and Marburg entry inh 0.2%.
COc1ccc(Cn2nnnc2C(c2ccccc2)N2CCN(C3CCCC3)CC2)cc1 (configuration not stated) was read as VACV mCherry inh -7.9%, Shiga inhibitor 3.4, VACV Venus inh -14.2%, CHX counter -4.3, Lassa entry inh -6.0% and Marburg entry inh 7.08µM*!.
NC(=O)c1ccccc1OC1CCC1 was read as VACV mCherry inh inactive[7.34 µM], Shiga inhibitor -8.6, VACV Venus inh -9.1%[7.34 µM], CHX counter -1.4, Lassa entry inh -9.0% and Marburg entry inh 10.8%[46.1 µM].
`Cc1ccc2oc(C(=O)N3CCC(O)(c4cccc(C(F)(F)F)c4)CC3)c(C)c2c1` gave VACV mCherry inh inactive, Shiga inhibitor 63.2*, VACV Venus inh -13.7%, CHX counter 42.7*, Lassa entry inh 5.6%[46.1 µM] and Marburg entry inh inconclusive.
For CCOC(=O)C(=Cc1ccc(OCc2ccc([N+](=O)[O-])cc2)c(OC)c1)C(=O)OCC the results were VACV mCherry inh -14.0%, Shiga inhibitor 27.5, VACV Venus inh -7.9%, CHX counter 43.3*, Lassa entry inh inconclusive and Marburg entry inh inconclusive.
`COc1ccc(NC(=O)CSc2nc(SC)ns2)cc1` gave VACV mCherry inh 11.2µM*, Shiga inhibitor 89.0*, VACV Venus inh inconclusive, CHX counter 18.9*, Lassa entry inh -3.8%[46.1 µM] and Marburg entry inh inconclusive.
CC1(C)CSC(=NCCc2ccccc2)N1C(=O)c1ccc(C#N)cc1 was read as VACV mCherry inh -14.8%, Shiga inhibitor -3.4, VACV Venus inh -4.0%, CHX counter 4.4, Lassa entry inh inconclusive and Marburg entry inh -16.3%.
`O=C(NCc1ccccc1)Nc1cccn(Cc2ccccc2Cl)c1=O` gave Shiga inhibitor 50.3* and CHX counter 2.8.
Screening O=C(Cc1cc(=O)oc2cc(O)ccc12)NC(Cc1ccc(Cl)cc1)C(=O)O (configuration not stated) returned VACV mCherry inh inactive, Shiga inhibitor -4.4, VACV Venus inh -13.5%, CHX counter -1.1, Lassa entry inh 10.9%[46.1 µM] and Marburg entry inh 8.2%[46.1 µM].
`CC(C)=CCOc1ccc2c(C)c(CC(=O)N3C[C@H]4C[C@@H](C3)c3cccc(=O)n3C4)c(=O)oc2c1C` gave VACV mCherry inh -13.2%, Shiga inhibitor -1.0, VACV Venus inh -3.3% and CHX counter 1.4.
Screening Cn1ccc(NC(=O)Nc2cccc([N+](=O)[O-])c2)n1 returned VACV mCherry inh -24.3%, Shiga inhibitor 39.1*, VACV Venus inh -5.1%, CHX counter 22.6*, Lassa entry inh 7.2% and Marburg entry inh 17.4%[46.1 µM].
Screening O=C(CCl)N(Cc1ccccc1)c1ccccc1 returned Shiga inhibitor 6.4, CHX counter 26.0*, Lassa entry inh inconclusive and Marburg entry inh 16.4µM*.
CN(C)CCCOc1c2ccccc2n(Cc2ccccc2)[n+]1[O-] was read as Shiga inhibitor -11.9 and CHX counter -3.0.
